# Screens as filed in PubChem BioAssay.
# NPC1 prom act – activators of NPC1 promoter; Huh7 NPC1 promoter luciferase reporter, 24 h; Potency, µM (highest dose often 9.22 µM), without a hit: at the highest dose activation, most hits filed as activators; 2.4% of 320,000 active; note: % of control where 0% means no effect; nearly all actives have a fitted effect of over 60% in size
#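 In 1536-well qHTS, Huh7 cells harboring an NPC1 promoter–luciferase construct received compound for 24 h; activation was quantified by luminescence following luciferase reagent addition.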
# SMN2 splice enh – SMN2 splice variant enhancement; HEK293 SMN2-luciferase splicing reporter, luminescence, 30-36 h; 2.8% of 210,000 active; Potency, µM (titrated, usually from 46.1 µM), inactives show at the highest dose activity change, positive = activation, hits mostly activators; note: % of control where 0% means no effect; nearly all actives have a fitted effect of over 55% in size
#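 HEK293 cells carry an SMN2 […]–luciferase reporter in which exon 7 inclusion puts luciferase in frame. Cells were plated 10-12 h before compound addition, then incubated 30-36 h at 37C. ONE-Glo luminescence was read; sodium butyrate at 4.5 mM final served as control.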
# Rab9 promoter act – activates the Rab9 promoter; AID 485297; 2.8% of 320,000 active; Huh7 Rab9 promoter-luciferase reporter, luminescence, 24 h; Potency, µM (titrated, usually from 9.22 µM), without a hit: at the highest dose activation, negative = inhibition, hits mostly activators; note: % of control where 0% means no effect; nearly all actives have a fitted effect of over 60% in size
#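 Huh7 cells stably carrying a Rab9 promoter-luciferase reporter, 1500 cells per well in OP-MEM I with 10% FBS, treated with compound 24 hours at 37C. Luciferase activity read by luminescence after 10 minutes with Amplite reagent.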
# ELG1 genotox – genotoxicity induction in ELG1-luciferase HEK293T cells; Potency, µM (highest dose often 46 µM), inactives show at the highest dose activity change, positive = activation, actives largely listed as activators; AID 504466; HEK293T ELG1-luciferase reporter, luminescence, 16 h; 1.3% of 330,000 active; note: % of control where 0% means no effect; nearly all actives have a fitted effect of over 60% in size
#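 HEK293T cells expressing luciferase-tagged ELG1 were treated with compound or DMSO for 16 hr at 37°C. Luciferase activity was then read after 30 min with ONE-Glo at room temperature; rising signal flags genetic stress.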
# FLuc modulator – firefly luciferase modulation, counter-screen for miR-21 project; P08659; purified FLuc, Km substrates, luminescence inhibition; Potency, µM (top dose mostly 57.5 µM), for the others: top-dose activity change, negative = inhibition, actives largely listed as inhibitors; 6.9% of 360,000 active; AID 588342;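 note: plate controls were vehicle for no effect and reference inhibitor for full effect; nearly all actives have a fitted effect of over 55% in size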
# Target sequence (P08659 whole entry, looked up): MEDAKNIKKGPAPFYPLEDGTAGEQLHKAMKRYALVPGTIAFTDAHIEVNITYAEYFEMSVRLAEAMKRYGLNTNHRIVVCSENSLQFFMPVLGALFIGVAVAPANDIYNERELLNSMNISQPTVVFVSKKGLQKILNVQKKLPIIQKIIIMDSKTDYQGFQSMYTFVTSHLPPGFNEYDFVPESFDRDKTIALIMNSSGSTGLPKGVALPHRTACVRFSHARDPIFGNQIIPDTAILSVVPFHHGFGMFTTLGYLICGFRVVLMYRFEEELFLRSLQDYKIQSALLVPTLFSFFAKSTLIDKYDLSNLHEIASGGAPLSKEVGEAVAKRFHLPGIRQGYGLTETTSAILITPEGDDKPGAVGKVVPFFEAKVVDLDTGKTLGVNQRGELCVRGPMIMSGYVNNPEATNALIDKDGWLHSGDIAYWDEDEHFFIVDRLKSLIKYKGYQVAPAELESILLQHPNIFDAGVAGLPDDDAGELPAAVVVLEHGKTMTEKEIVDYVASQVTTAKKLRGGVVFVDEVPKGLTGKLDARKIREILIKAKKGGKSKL
#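 Purified P. pyralis luciferase, 10 nM final, with Km-level 10 uM D-luciferin and 10 uM ATP in 50 mM Tris acetate pH 7.5, 10 mM Mg acetate, 0.01% Tween-20, 0.05% BSA; 6-point qHTS titration about 60 µM downward; luminescence read.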
# KinaseGlo FLuc – Kinase-Glo luciferase inhibition (counter-screen); Q27757; Kinase-Glo luciferase, ATP luminescence, 8 min; Potency, µM (doses to about 38.3 µM), for the others: at the highest dose activity change, negative = inhibition, usual class: inhibitors; 0.28% of 200,000 active; AID 1379; note: % is set by controls: 0 for no effect and ±100 for the full control effect; nearly all actives have a fitted effect of over 60% in size
#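 Recombinant Kinase-Glo luciferase, 10 uM ATP (linear range), luciferin; imidazole pH 7.2 / KCl / MgCl2 / Tween / BSA buffer; 8 min RT; luminescence.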
# An asterisk follows results filed as active; ? = inconclusive; . = no result shown; [ ] = another dose, or the depositor's remark. Hits are enriched below; roughly 7.3% of the tested compounds scored in any of these assays. Calls come from the whole dose curve; as a rule, active = well fitted curve in the direction sought with a large enough effect; inconclusive = small, poorly fitted or top-dose-only effect, or another doubt; inactive = no such curve, though single readings can be large; an effect the other way counts as inactive or inconclusive. Potency is the fitted concentration of half-maximal effect.
SMILES,NPC1 prom act,SMN2 splice enh,Rab9 promoter act,ELG1 genotox,FLuc modulator,KinaseGlo FLuc
CCOc1ccccc1C(=O)Nc1cc2c(cc1C)n(C)c(=O)c(=O)n2C,.,.,.,.,1%,.
O=C(NCc1ccccc1)C(=O)NCC(c1ccc2c(c1)OCO2)N1CCOCC1 (configuration not stated),.,.,.,.,1%,.
Cc1ccc(NC(=O)Nc2ccc3c(c2)OCO3)c(Br)c1,?,.,?,18µM*,?,.
O=C(Nc1ccccc1)O[C@@H]1C[C@H]2CCC(=O)N3CC[C@@H](C1)[C@@H]23,?,.,?,?,21µM*,.
CC(=O)c1cccc(NC(=O)NCc2ccccn2)c1,?,16µM*,?,9.2µM*,9.5µM*,-2%
COC(=O)C(C)Sc1nnc2cc(C)c3cc(C)cc(C)c3n12 (configuration not stated),.,.,.,.,-13%,.
CCc1nn(CC(=O)NC2CC2)c(=O)c2cc3c(OC)cccc3n12,.,5%,.,.,-3%,.
Cc1ccc(Nc2nc(C(=O)N3CCC(C(=O)N4CCN(C)CC4)CC3)cs2)cc1,14%,7%,18%,14%,-17%,-1%
O=C(COCc1cc(-c2ccc(F)cc2)on1)Nc1cccc(C(F)(F)F)c1,.,11%,.,.,-23%,.
O=C(Nc1nccs1)c1csc2c1CCCC2,28%,26%,28%,8%,13µM*,0%
Cc1ccc2nc(/C(C#N)=C\c3ccc(N4CCOCC4)o3)[nH]c2c1,2.2µM*,4µM*,1.8µM*,?,0.43µM*,-9%
Cc1cc(NC(=O)c2ccco2)cc(-c2nc3cc(Cl)ccc3o2)c1O,.,2%,.,.,-3%,.
Nc1nnc(N2CCCCCC2)s1,1%,-10%,-5%,0%,-2%,1%
C#CCn1c(=NC(=O)c2cccs2)sc2cccc(OC)c21,1%,-14%,30%,?,?,-3%
O=S(=O)(NCCc1csc2nc(-c3ccc(Cl)cc3)nn12)c1cccs1,.,.,.,.,-15%,.
O=C(Nc1ccccc1F)Nc1ccccc1Br,26%,13%,-17%,?,17µM*,-6%
CCOc1ccc(CCNC(=O)CCc2c(C)nc3cc(-c4ccccc4OC)nn3c2C)cc1,.,-2%,.,.,?,.
COc1ccccc1/C=C/C=N/n1c(-c2ccccc2)n[nH]c1=S,2%,.,13%,-5%,15µM*,.
O=C(N/N=C/c1ccco1)c1ccc(Br)o1,-3%,3%,-2%,3%,-11%,-7%
O=C(O)c1cccc(-c2noc(-c3cccc(Cl)c3)n2)c1,0.089µM*,.,?,?,0.019µM*,.
COc1ccc(C)cc1NC(=O)Nc1ccccc1,2%,-10%,10%,-7%,?,-6%
Cc1ccc(NC(=O)N2CCc3ccccc32)cc1,0.71µM*,1.3µM*,0.63µM*,?,0.54µM*,?
O=c1c2ccccc2nc(/C=C/c2cccc(Br)c2)n1CCCO,-8%,.,-4%,-8%,-16%,.
N#C/C(=C\c1ccccc1)C(=O)NC1CC1,-1%,.,-1%,2%,?,.
Cc1ccc(NC(=O)c2ccccc2)cc1C,13%,.,6%,8%,15µM*,.
SMILES,NPC1 prom act,SMN2 splice enh,Rab9 promoter act,ELG1 genotox,FLuc modulator,KinaseGlo FLuc
O=S(=O)(c1ccccc1)n1nc(-c2ccc(Cl)cc2)nc1NCc1ccccc1,.,19%,.,.,2%,.
COc1ccc2oc(C(=O)Nc3nccs3)c(C)c2c1,1.1µM*,.,1.1µM*,0.52µM*,0.54µM*,.
O=C1N/C(=N/O)S/C1=C/c1cccc([N+](=O)[O-])c1,9%,-14%,-1%,5%,21µM*,-2%
COC(=O)Cn1c(SCc2ccccc2)nc2ccccc21,22%,12%,12%,?,15µM*,-3%
COc1ccc(NC(=O)NC2CCCCCCC2)cc1,0.89µM*,.,1.4µM*,9.2µM*,6µM*,.
O=C(O)C(F)(F)C(F)(F)C(F)(F)C(F)(F)C(=O)O,.,3%[9.22 µM],.,.,.,-4%[7.66 µM]
COc1ccc(NC(=O)Cn2nc(C)c3c(C)n(-c4ccccc4)nc3c2=O)cc1OC,.,.,.,.,-2%,.
Cc1cc(=O)n2[nH]c(COc3ccccc3)nc2n1,1%,6%,-6%,-5%,?,-6%
O=C1/C(=C\c2ccc(-c3ccccc3Cl)o2)SC(=S)N1CC1CCCO1 (configuration not stated),10%,-7%,14%,-3%,-20%,0%
O=C1C2C3C=CC(C3)C2C(=O)N1c1nc2ccccc2s1 (configuration not stated),2%,-16%,-5%,0%,19µM*,-3%
Cc1cc(C)cc(OCC(=O)Nc2ccc(-c3nc4ccccc4o3)cc2)c1,.,6.3µM*,.,.,3%,.
Nc1nonc1C(=O)N/N=C/c1cccc([N+](=O)[O-])c1,-2%,7%,-6%,1%,12µM*,-6%
C/C(=N\NC(=O)COc1ccccc1[N+](=O)[O-])c1cccs1,?,25µM*,3.2µM*,?,24µM*,0%
CCc1ccc2oc(-c3ccc(OC)cc3)cc(=Nc3cccc(C(=O)O)c3)c2c1,?,?,3.2µM*,4.1µM*,5.4µM*,-8%
COc1ccc(Nc2cc(O)c3ncccc3c2)cc1,-40%,.,-43%,.,?,.
Cc1ccc(C)c(NC(=O)Cn2ncc3c([nH]c4ccccc43)c2=O)c1,.,.,.,.,-1%,.
O=C(Nc1cccc(F)c1)Nc1ccccn1,3.2µM*,23%,2.8µM*,26%,13µM*,-1%
CCc1ccc(N2CC(C)Cn3c2nc2c3c(=O)n(CC(=O)O)c(=O)n2C)cc1 (configuration not stated),.,4%,.,.,-9%,.
Nc1nc2sc3c(c2cc1C(=O)NCC(=O)O)CCCC3,0%,.,-16%,-3%,0.95µM*,.
Cc1ccc(Oc2ccc(C=O)cn2)cc1,0%,-21%,-7%,-7%,-1%,-2%
Cn1c(CNC(=O)c2ccc(F)cc2)nc2ccccc21,2%,-1%,-5%,1%,-1%,-2%
C(=C\c1ccncc1)/c1ccncc1,2%,.,-6%,3%,5%,.
O=C(Cc1ccccc1)N/N=C/c1ccc2cccc(O)c2n1,0%,.,-3%,0%,19µM*,-1%
O=C(N/N=C/c1cc(Br)cs1)c1ccc2c(c1)OCCO2,3%,.,?,15%,1.3µM*,.
